Screening results (PubChem BioAssay)
G9a inh: inhibitors of human histone lysine methyltransferase G9a | Q96KQ7 | G9a H3K9 monomethylation, AlphaScreen, 2 h | Potency, µM (highest dose often 102 µM), for inactives: at the highest dose activity, negative = inhibition, usual class: inhibitors | hit rate 8.8% among 350,000 | AID 504332; note: % is set by controls: 0 for no effect and ±100 for the full control effect; nearly all actives have a fitted effect of over 75% in size
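Methyltransferase reactions run at room temperature for 2 h (20 nM enzyme, 500 nM biotin-H3K9 peptide, 20 uM SAM) after a 15 min compound preincubation; product detected by AlphaScreen beads and anti-H3K9me1 antibody.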
Sfp PPTase inh: blocks B. subtilis Sfp PPTase activity. Q9F4F7. Biochemical Sfp PPTase activity, qHTS. Potency, µM, for the others: largest response in the series, negative = inhibition, actives largely listed as inhibitors. hit rate 3.5% among 310,000. AID 1490;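 note: the enzyme is Sfp with the accession as filed and its product quenches rhodamine fluorescence; 0% = enzyme reaction without inhibitor and -100% = no enzyme wells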
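Buffer: 50 mM Hepes-Na pH 7.6, 10 mM MgCl2, 0.01% Nonidet P-40, 0.01% BSA. Enzyme 15 nM, pre-exposed to compound 15 min; substrates then added and fluorescence change tracked over 30 min.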
HP1b binding inh: blocks HP1-beta chromodomain binding to methylated histone tails. AID 540317. Potency, µM (highest dose often 114 µM), inactives show at the top dose activity change, negative = inhibition, actives largely listed as inhibitors. AlphaScreen HP1-beta / biotin-H3K9me3 peptide binding. P83916. hit rate 0.56% among 390,000; note: nearly all actives have a fitted effect of over 70% in size
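HP1-beta protein (50 nM final) preincubated 30 min at room temperature with biotinylated H3(1-18)K9me3 peptide (50 nM) in PBS pH 7.4, 0.01% Tween-20, then compound added for 30 min. AlphaScreen streptavidin donor/nickel chelate acceptor beads (10 ug/mL final), 30 min dark, luminescence read.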
BAZ2B block: blocks human BAZ2B | Q9UIF8 | AlphaScreen BAZ2B-H3K14Ac peptide displacement | Potency, µM (doses to about 114 µM), for the others: at the top dose activity change, negative = inhibition, usual class: inhibitors | hit rate 4.4% among 360,000 | AID 504333; note: % is set by controls: 0 for no effect and ±100 for the full control effect; nearly all actives have a fitted effect of over 60% in size
Target sequence (Q9UIF8 whole entry, looked up): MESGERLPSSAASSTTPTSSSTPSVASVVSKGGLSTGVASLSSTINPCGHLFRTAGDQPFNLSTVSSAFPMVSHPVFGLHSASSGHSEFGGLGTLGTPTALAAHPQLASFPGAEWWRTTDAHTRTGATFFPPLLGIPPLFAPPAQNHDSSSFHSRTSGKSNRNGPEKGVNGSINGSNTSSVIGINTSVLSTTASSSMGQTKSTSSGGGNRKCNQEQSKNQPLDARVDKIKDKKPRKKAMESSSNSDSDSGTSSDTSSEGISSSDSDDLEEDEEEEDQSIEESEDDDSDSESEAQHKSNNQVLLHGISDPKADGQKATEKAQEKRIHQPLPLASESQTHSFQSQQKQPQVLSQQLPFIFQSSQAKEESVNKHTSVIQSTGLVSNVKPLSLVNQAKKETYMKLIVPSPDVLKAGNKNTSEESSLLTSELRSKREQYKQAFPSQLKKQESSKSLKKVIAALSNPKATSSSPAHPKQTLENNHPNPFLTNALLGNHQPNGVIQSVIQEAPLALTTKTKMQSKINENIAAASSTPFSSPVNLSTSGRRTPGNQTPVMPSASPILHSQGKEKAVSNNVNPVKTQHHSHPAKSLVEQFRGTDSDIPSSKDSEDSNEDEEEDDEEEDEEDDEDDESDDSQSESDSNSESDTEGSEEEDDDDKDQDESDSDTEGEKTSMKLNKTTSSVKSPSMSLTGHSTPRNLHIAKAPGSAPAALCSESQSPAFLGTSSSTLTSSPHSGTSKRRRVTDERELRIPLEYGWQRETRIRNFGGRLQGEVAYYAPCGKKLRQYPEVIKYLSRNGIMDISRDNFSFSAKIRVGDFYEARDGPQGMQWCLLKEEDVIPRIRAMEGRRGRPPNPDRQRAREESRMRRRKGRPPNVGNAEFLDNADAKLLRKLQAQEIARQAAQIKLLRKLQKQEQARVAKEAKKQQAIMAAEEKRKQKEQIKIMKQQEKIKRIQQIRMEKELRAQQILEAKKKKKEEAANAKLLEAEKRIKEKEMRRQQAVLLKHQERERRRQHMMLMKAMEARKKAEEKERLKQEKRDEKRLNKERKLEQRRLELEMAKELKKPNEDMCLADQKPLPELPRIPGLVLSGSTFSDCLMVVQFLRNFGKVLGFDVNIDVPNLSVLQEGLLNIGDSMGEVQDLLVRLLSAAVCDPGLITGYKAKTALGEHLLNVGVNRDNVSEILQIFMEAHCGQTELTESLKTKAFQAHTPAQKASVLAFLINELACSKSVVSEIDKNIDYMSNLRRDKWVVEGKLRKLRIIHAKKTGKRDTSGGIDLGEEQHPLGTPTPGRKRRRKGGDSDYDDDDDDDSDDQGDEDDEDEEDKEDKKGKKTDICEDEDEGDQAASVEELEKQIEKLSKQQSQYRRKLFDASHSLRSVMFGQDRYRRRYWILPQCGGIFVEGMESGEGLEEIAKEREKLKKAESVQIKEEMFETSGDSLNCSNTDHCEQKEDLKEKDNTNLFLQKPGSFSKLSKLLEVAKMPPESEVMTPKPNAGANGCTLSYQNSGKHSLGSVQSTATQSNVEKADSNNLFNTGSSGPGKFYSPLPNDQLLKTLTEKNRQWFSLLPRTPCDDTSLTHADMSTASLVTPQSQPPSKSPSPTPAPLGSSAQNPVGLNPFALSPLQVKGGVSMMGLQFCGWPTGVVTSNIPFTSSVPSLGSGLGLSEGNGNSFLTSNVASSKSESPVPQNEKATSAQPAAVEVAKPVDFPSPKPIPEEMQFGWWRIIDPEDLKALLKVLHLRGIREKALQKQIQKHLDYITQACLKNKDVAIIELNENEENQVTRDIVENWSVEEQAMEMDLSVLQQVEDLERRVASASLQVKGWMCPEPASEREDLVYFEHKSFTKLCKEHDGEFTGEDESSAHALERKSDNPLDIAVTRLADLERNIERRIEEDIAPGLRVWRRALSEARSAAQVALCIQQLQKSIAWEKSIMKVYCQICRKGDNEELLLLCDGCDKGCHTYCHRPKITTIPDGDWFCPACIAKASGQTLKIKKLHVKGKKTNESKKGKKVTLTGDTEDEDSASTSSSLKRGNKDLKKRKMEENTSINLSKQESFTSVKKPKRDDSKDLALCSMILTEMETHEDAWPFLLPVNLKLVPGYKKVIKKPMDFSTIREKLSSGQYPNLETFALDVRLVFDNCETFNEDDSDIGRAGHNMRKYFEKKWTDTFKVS
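Complex of BAZ2B and biotin-H3K14Ac (50 nM apiece) forms over 30 min at RT, then faces library compounds up to 110 uM for another 30 min; AlphaScreen beads added, 20 min dark incubation, luminescence read.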
L3MBTL1 inh-1: blocks human L3MBTL1. AlphaScreen L3MBTL1–H3K9me1 peptide binding. Potency, µM (titrated, usually from 57.1 µM), inactives show top-dose activity, negative = inhibition, usual class: inhibitors. hit rate 0.66% among 230,000. AID 485360; note: % is set by controls: 0 for no effect and ±100 for the full control effect; nearly all actives have a fitted effect of over 60% in size
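AlphaScreen assay: L3MBTL1 (50 nM final) was preincubated 30 min at room temperature with biotinylated H3(1-15)K9me1 peptide (75 nM final), then 30 min with library compounds; streptavidin donor and nickel chelate acceptor beads (10 ug/mL final) added, 30 min dark.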
JMJD2A Tudor: JMJD2A Tudor domain (human) inhibition; AlphaScreen JMJD2A-Tudor / H3K4me3 peptide binding; Potency, µM (doses to about 114 µM), inactives show at the top dose activity change, negative = inhibition, usual class: inhibitors; AID 504339; hit rate 4.4% among 390,000; O75164; note: % is set by controls: 0 for no effect and ±100 for the full control effect; nearly all actives have a fitted effect of over 50% in size
L3MBTL1 inh-2: validation of human L3MBTL1 methyl-lysine binding inhibitors; shares compounds with L3MBTL1 inh-1; L3MBTL1 methyl-lysine binding inhibition, biochemical qHTS; Potency, µM, usual class: inhibitors; hit rate 91% among 500; AID 540279; note: nearly all actives have a fitted effect of over 70% in size
AlphaScreen ctr2: counter-screen for L3MBTL1 inhibitors: AlphaScreen signal interference | shares compounds with L3MBTL1 inh-1 | AlphaScreen counterscreen, signal inhibition | Potency, µM (doses to about 57.1 µM), inactives show at the top dose activity change, negative = inhibition, usual class: inhibitors | 500 tested, under 10 active; note: 0% is about no effect
Starred values were filed as active, the others as inactive; ? = inconclusive; . = no result shown; [ ] = another dose, or the depositor's remark. Most compounds without a hit are left out; they make up all but 12% or so of the library. Calls come from the whole dose curve; as a rule, active = well fitted curve in the direction sought with a large enough effect; inconclusive = small, poorly fitted or top-dose-only effect, or another doubt; inactive = no such curve, though single readings can be large; an effect the other way counts as inactive or inconclusive. Potency is the fitted concentration of half-maximal effect.

SMILES	G9a inh	Sfp PPTase inh	HP1b binding inh	BAZ2B block	L3MBTL1 inh-1	JMJD2A Tudor	L3MBTL1 inh-2	AlphaScreen ctr2
O=C(CCS(=O)(=O)c1ccc(Br)cc1)Nc1cc(F)ccc1F	50µM*	-5%	32µM*	45µM*	28µM*	-19%[57.1 µM]	27*	10%
COc1ccc(-c2cc(C)no2)cc1S(=O)(=O)N1CC(C)Oc2ccccc21 (stereo not given)	-20%[59 µM]	.	14%	?	.	-18%	.	.
O=C(NCCCN1CCN(c2ccccc2F)CC1)C1COc2ccccc2C1 (stereo not given)	0%[59 µM]	.	1%[57 µM]	?	.	?	.	.
O=C(/C=C/c1ccco1)NCC1OCCc2ccccc21 (stereo not given)	5%[12.7 µM]	22µM*	32µM*	45µM*	22µM*	50µM*	6*	1%
NS(=O)(=O)c1ccc(NC(=O)Nc2ccccc2)cc1	-4%[59 µM]	15%	17%	-4%	12%	-11%	.	.
Cc1cc2c(c(=O)o1)C(c1ccc([N+](=O)[O-])o1)C(C#N)=C(N)O2 (stereo not given)	?	?	13%	?	32µM*	-30%	?	9%
COC(=O)C1CCN(C(=O)c2cc(-c3ccco3)nc3ccccc23)CC1	.	.	?	.	0.79µM*	28µM*	5.3*	2%
CCN(CC(=O)Nc1ccc(NC(C)=O)cc1)C(=O)c1cccc(-n2cccc2)c1	50µM*	.	?	50µM*	28µM*	-32%	21*	9%
O=C(Nc1nnc(SCc2ccccc2)s1)C1=COCCO1	-9%	.	28%	10%	1%	-11%	.	.
Cc1ccc(S(=O)(=O)c2c(C)cc(C)nc2Cl)c(C)c1	-14%[59 µM]	6%	46%	4%	2%	12%	.	.
COc1ccc(C(C(=O)NC2CCCC2)N(C(=O)c2ccco2)c2ccc(OC)c(OC)c2)cc1 (stereo not given)	13%[59 µM]	-5%	24%	-6%	1%	-14%	.	.
O=C(C1=C(O)C(=O)N(c2nc3ccc(Cl)cc3s2)C1c1ccco1)c1ccco1 (stereo not given)	?	.	28µM*	45µM*	20µM*	13µM*	6*	-4%
O=C(NCCCN1CCN(c2cccc(Cl)c2)CC1)C1(S(=O)(=O)c2ccc(Cl)cc2)CC1	-28%[59 µM]	10%	1%	-28%	.	-24%	.	.
Cc1ccc(C(CCN(Cc2ccccc2)C(=O)c2ccco2)c2ccco2)cc1 (stereo not given)	50µM*	40µM*	-5%	32µM*	25µM*	20µM*	21*	-3%
Cc1ccc(-n2c(C)nc3oc4ccccc4c(=O)c3c2=O)cc1	56µM*	7%	-25%	45µM*	40µM*	50µM*	27*	-2%
O=C(NC1CC1)C1CCN(S(=O)(=O)c2cc([N+](=O)[O-])ccc2Cl)CC1	?	.	7%	32µM*	7.9µM*	8.9µM*	3*	7%
O=S(=O)(Nc1cc(Sc2cccc3cccnc23)c(O)c2ccccc12)c1ccc(F)cc1	2µM*	10µM*	18µM*	?	28µM*	18µM*	21*	-16%
COc1ccccc1N1CCN(c2ncc3c(n2)CCN(Cc2ccc(C)s2)C3)CC1	-29%[59 µM]	.	-19%	?	.	?	.	.
Cc1ccc(C)c(NC(=O)CN(C)C(=O)c2cccc(-n3cccc3)c2)c1	40µM*	.	45µM*	25µM*	8.9µM*	16µM*	2.7*	?
Cc1cc(C)nc(NS(=O)(=O)c2ccc(N)cc2)n1	23%	-9%	14%	-14%	6%	-12%	.	.
COc1ccc(CCNC(=O)CCCn2nc(C)c3sc4ccccc4c3c2=O)c(OC)c1	-8%[59 µM]	.	31%	-10%	.	-8%	.	.
